Results taken from PubChem BioAssay AID1272365 (Small Molecule Screening Facility, UW Madison, 2018).
“And” between values parts separate entries of the source, which are not always exact repeats. Equal values may be shown once. The campaign covered roughly 430,000 compounds. About 2,600 (0.6%) were called active. Rule as the data show it: active = inhibition mostly above about 37% (no sharp cut-off); inactive = mostly below about 20%. Many of the other results were omitted from the sample, so actives are more common in it than they were.

Tested on: PriA–SSB C-terminal tail interaction (Klebsiella pneumoniae)
Assay: inhibitors of Klebsiella pneumoniae PriA binding to SSB C-terminal tail, primary screen, biochemical, AlphaScreen (AID 1272365);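 also: plate controls were negative control peptide for no effect and reference peptide for full effect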
Conditions: AlphaScreen SSBct-PriA binding, biotinylated peptide; at 33 µM, hits give high values

| Compound | inhibition |
| --- | --- |
| Cc1ccc(S(=O)(=O)Nc2c(S(=O)(=O)c3ccccc3)c3nc4ccccc4nc3n2Cc2ccccc2)cc1 | 34.2% (inactive) |
| CN(C)CC#CCNC(=O)c1c(F)cccc1Cl | -2% (inactive) |
| CSCC(C)(O)CNS(=O)(=O)c1cccc2ccccc12 (stereo not given) | -6% (inactive) |
| Cc1cc(C)c2c(n1)nn1c(NCc3ccc(Cl)cc3Cl)cc(C)nc21 | -9% (inactive) |
| Cc1ccc(OCc2ccc(-c3nc(C#N)c(N4CCCCCC4)o3)o2)cc1 | 39.5% (inactive) |
| COC(=O)c1ccc(C=NNC(=O)CNc2cccc(C)c2)cc1 | -5.68% (inactive) |
| O=[N+]([O-])c1ccc(N2CCCCC2)c2cccnc12 | 46.9% (inactive) |
| CC1(C)C(=O)NCCN1C(=O)Cc1ccc2c(c1)OCO2 | -2% (inactive) and -8% (inactive) |
| NC(=NOC(=O)C1CCCCC1)c1ccc(Br)cc1 | -26.4% (inactive) |
| O=C(Cc1cc(-c2ccc3c(c2)OCO3)on1)Nc1ccc(OC(F)(F)F)cc1 | 1% (inactive) |
| O=C(Nc1cnc(-n2ccnc2)nc1)c1ccccc1Cl | -6% (inactive) |
| Cc1cc([N+](=O)[O-])c(N2CCC[C@@H]2C(=O)O)c([N+](=O)[O-])c1 | -16.2% (inactive) |
| COc1ccc(C(=O)NN=C(c2ccccc2)c2ccccn2)cc1 | -7.73% (inactive) |
| Cc1cccc(C(=O)Nc2nnc(Cc3c[nH]c4ccccc34)s2)c1 | 6.73% (inactive) |
| COc1ccccc1CCNC(=O)CSc1ccc(-c2ccccn2)nn1 | 81.7% (active) |
| O=C(c1ccc(Cl)s1)N(Cc1nnc(-c2ccccc2Cl)o1)C1CC1 | -3.73% (inactive) |
| COc1c2ccc(C(=O)NCC3CCCN3c3nc4ccccc4o3)cc2nn1C (stereo not given) | -11% (inactive) |
| CC1(C)N=C(c2ccccn2)C(C)(C)N1O | -5.91% (inactive) |
| O[C@H](COc1cccc(Oc2ccccc2)c1)CN1CCN(c2ccccc2)CC1 | 31% (active) |
| CCOC(=O)CSc1nnc(CNC(=O)Cc2ccccc2)n1-c1ccccc1OC | -1.32% (inactive) |

| Compound | inhibition |
| --- | --- |
| O=C(c1ccc(-n2cccc2)cc1)N1CCC[C@H](Cc2nc(-c3ccsc3)no2)C1 | 31% (active) |
| CCOc1ccc(-c2ccc(=O)n(CC(=O)N3CCOCC3)n2)cc1 | -1% (inactive) |
| Cc1oc2ccc(OCc3ccccc3)cc2c1C(=O)NCc1ccco1 | -4% (inactive) |
| O=C(COC(=O)c1cccc(I)c1)c1ccc(-n2nncc2-c2ccccc2)cc1 | -4% (inactive) |
| COc1cccc2cc(C(=O)Nc3ccc4nc(N5CCN(C)CC5)sc4c3)oc12 | -6% (active) |
| Cc1ccccc1OCC(=O)NCCS(=O)(=O)N1CCN(Cc2ccccc2)CC1 | -5% (inactive) |
| O=C(Nc1ccc([N+](=O)[O-])cc1Br)C12CC3CC(CC(C3)C1)C2 | -8% (inactive) |
| COc1ccc(NC(=O)Nc2ccc(N3CCOCC3)cc2)cc1 | -16% (inactive) |
| CC(=O)Nc1ccc(C=NNC(=O)c2cccc(S(=O)(=O)N3CCOCC3)c2)cc1 | -5.31% (inactive) |
| Cn1cc(NC(=O)N2CCc3ccccc3C2)c2ccccc21 | -3% (inactive) |
| Brc1ccc(CSc2nnc3ccc(-c4ccccn4)nn23)cc1 | -17% (inactive) |
| Cn1nc(CNS(=O)(=O)/C=C/c2ccccc2)c2c1CCCC2 | -3% (inactive) |
| CCOc1ccc(C(=O)NCCNC(=O)c2ccc(NC(C)=O)cc2)cc1OCC | -15% (inactive) |
| COC(=O)c1ccc(S(=O)(=O)NCC2(c3ccc(F)cc3)CC2)cc1 | -24% (inactive) |
| Cn1c(=O)c2nc(SCC(=O)Nc3ccc(F)c([N+](=O)[O-])c3)n(C)c2n(C)c1=O | -5% (inactive) |
| Cc1ccc(NC(=O)Cc2csc(SCC(=O)c3ccc4c(c3)OCO4)n2)cc1F | 0% (inactive) |
| O=C(Nc1cc2ccccc2cc1NC(=O)c1ccc(N2C(=O)CCC2=O)cc1)c1ccc(N2C(=O)CCC2=O)cc1 | 0% (inactive) |
| COC(=O)/C=C1\SC(=NNC(=O)c2ccccc2)NC1=O | -6.67% (inactive) |
| Cc1cc(=O)n(C)c(=O)n1CCCNc1ccccc1 | -14.1% (inactive) |
| CCOC(=O)c1ccccc1NC(=O)Cn1cnc2c(cnn2-c2ccc(C)cc2C)c1=O | 20% (inactive) |

| Compound | inhibition |
| --- | --- |
| CCOC(=O)c1c(C)n(-c2ccc(C)cc2)c2ccc(OCC(O)CNCc3ccco3)cc12 (stereo not given) | 69% (active) |
| c1ccc(-c2cn3c(n2)CCc2ccc4cccnc4c2-3)cc1 | 39.4% (active) |
| O=C(CSc1ncc(-c2ccccc2)n1-c1ccc(F)cc1)N1CCCC1 | 43% (active) |
| CCCN1CCCc2cc(CCNS(=O)(=O)Cc3cccc(C)c3)ccc21 | 73% (active) |
| Cc1ccc(NC(=O)C(=O)NC[C@](C)(O)c2cccs2)cc1C | -4% (inactive) |
| COc1ccc(C)cc1NC(=O)CSc1ncc(-c2ccccc2)n1C | -3% (inactive) |
| O=C(c1ccc([N+](=O)[O-])o1)N1CCN(c2ncnc3c2nnn3-c2cccc(F)c2)CC1 | -10% (inactive) |
| O=C(Cc1ccc(F)cc1)NCC1(c2ccsc2)CCCC1 | -6% (inactive) |
| CCCCN(C1CCS(=O)(=O)C1)S(C)(=O)=O (stereo not given) | 10% (inactive) |
| Clc1cccc(N=C2NN=C(c3ccc4c(c3)OCCO4)CS2)c1 | 44.3% (active) |
| Cc1ccc(Nc2nc(-c3ccccn3)cs2)cc1C | 108% (active) |
| O=C(CC1(n2cccc2)CCOCC1)Nc1nc(-c2ccccn2)cs1 | 109% (active) |
| COc1cc(OC)c2ccc(=O)oc2c1C(CCN1CCN(c2ccccc2)CC1)c1ccc2c(c1)OCO2 (stereo not given) | 41.6% (active) |
| O=C(CSc1ccc(-c2ccc(-n3cccn3)cc2)nn1)Nc1ccc([N+](=O)[O-])cc1 | -0.41% (inactive) |
| CC(=O)Nc1cccc(C(C)=NNc2ccc(S(=O)(=O)Nc3ccccc3C(=O)O)cc2[N+](=O)[O-])c1 | 12% (inactive) |
| O=S(=O)(CCc1ccccc1)N1CCN(c2ccc(-c3ccccc3)nn2)CC1 | -3% (inactive) |
| O=C(NCCc1ccccc1)c1csc(Nc2ccccc2)n1 | 7% (inactive) |
| CCCCC[n+]1ccn(C2=C([O-])c3ccccc3C(=O)C2=NS(=O)(=O)c2ccccc2)c1 | -14.3% (inactive) |
| O=C(C1CCCC1)N1CCc2ccc(NS(=O)(=O)CCc3ccccc3)cc21 | 5% (inactive) |
| C=CCn1c(N=Cc2ccc(OC)cc2)nc2ccccc21 | 10.8% (inactive) |
